Compound activity as filed in PubChem.
This is a sample that favours compounds with a hit; in the whole collection about 12% have one here.
G9a block: G9a (human) methyltransferase inhibition; G9a H3K9 monomethylation, AlphaScreen, 2 h; Potency, µM (top dose mostly 102 µM), without a hit: at the highest dose activity, negative = inhibition, usual class: inhibitors; 350,000 compounds, 8.8% hits; AID 504332; note: potency is the fitted concentration of half-maximal effect; % is set by controls: 0 for no effect and ±100 for the full control effect; nearly all actives have a fitted effect of over 75% in size
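AlphaScreen read-out: biotin-H3K9 peptide (500 nM) methylation by 20 nM enzyme with 20 uM SAM, 2 h at room temperature after 15 min compound preincubation; anti-monomethyl H3K9 antibody plus donor/acceptor beads, 10 min dark.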
PLK1 PBD block: inhibitors of human PLK1 polo-box domain binding. P53350. Plk1 PBD binding of FITC phosphopeptide, fluorescence polarization. Potency, µM, for the others: max response, negative = inhibition, actives largely listed as inhibitors. 360,000 compounds, 2.8% hits; note: potency is the fitted concentration of half-maximal effect; series mostly up to about 57 µM; % is set by controls: 0 for no effect and ±100 for the full control effect; nearly all actives have a fitted effect of over 65% in size
JMJD2A Tudor: inhibitors of human JMJD2A Tudor domain; O75164; AlphaScreen JMJD2A-Tudor / H3K4me3 peptide binding; Potency, µM (top dose mostly 114 µM), for the others: at the highest dose activity change, negative = inhibition, most hits filed as inhibitors; 390,000 compounds, 4.4% hits; note: potency is the fitted concentration of half-maximal effect; % is set by controls: 0 for no effect and ±100 for the full control effect; nearly all actives have a fitted effect of over 50% in size
BAZ2B inh: BAZ2B (human) inhibition; Potency, µM (highest dose often 114 µM), for inactives: top-dose activity change, negative = inhibition, usual class: inhibitors; 360,000 compounds, 4.4% hits; Q9UIF8; AID 504333; AlphaScreen BAZ2B-H3K14Ac peptide displacement; note: potency is the fitted concentration of half-maximal effect; % is set by controls: 0 for no effect and ±100 for the full control effect; nearly all actives have a fitted effect of over 60% in size
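AlphaScreen displacement of biotin-H3(5-23)K14Ac peptide (50 nM final) from BAZ2B (50 nM final) in PBS pH 7.4, 0.01% Tween-20; complex preformed 30 min RT, then compounds (top 110 uM) 30 min RT, beads 20 min dark.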
PI5P4K alpha inh: PI5P4K alpha (human) kinase inhibition; P48426; PI5P4Kalpha enzyme, ADP-Glo luminescence, 60 min; active compounds read low; max response, %; 330,000 compounds, 1.2% hits; active = max response of -50% or lower; inconclusive = between -30% and -50%; inactive = -30% or higher; note: value at the top dose of about 77 µM; % is set by controls: 0 for no effect and ±100 for the full control effect
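PI5P4Kalpha ADP-Glo assay; 5 microM ATP final; 60 min RT reaction; HEPES pH 7.4/EGTA/CHAPS, 5% DMSO; controls lacking substrate or enzyme; luminescent end-point.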
HP1b chromo inh: inhibitors of HP1-beta chromodomain binding to methylated histone tails; AlphaScreen HP1-beta / biotin-H3K9me3 peptide binding; Potency, µM (doses to about 114 µM), for the others: top-dose activity change, negative = inhibition, actives largely listed as inhibitors; 390,000 compounds, 0.56% hits; note: potency is the fitted concentration of half-maximal effect; nearly all actives have a fitted effect of over 70% in size
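HP1-beta protein (50 nM final) preincubated 30 min at room temperature with biotinylated H3(1-18)K9me3 peptide (50 nM) in PBS pH 7.4, 0.01% Tween-20, then compound added for 30 min. AlphaScreen streptavidin donor/nickel chelate acceptor beads (10 ug/mL final), 30 min dark, luminescence read.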
* marks the source's active call; other numbers are inactive results; ? = inconclusive; · = no result given; ! = repeats disagree; [ ] = another dose, or the depositor's remark. Unless noted, calls come from the whole dose curve; as a rule, active = well fitted curve in the direction sought with a large enough effect; inconclusive = small, poorly fitted or top-dose-only effect, or another doubt; inactive = no such curve, though single readings can be large; an effect the other way counts as inactive or inconclusive.

SMILES | G9a block | PLK1 PBD block | JMJD2A Tudor | BAZ2B inh | PI5P4K alpha inh | HP1b chromo inh
C/C=C/c1ccc(OCCCCOc2ccc(OC)cc2)c(OC)c1 | 75%[59 µM] | -7% | 22% | 43% | 1 | 28%
COc1ccc(C)cc1NC(=O)COC(=O)c1ccc([N+](=O)[O-])o1 | -33% | -18% | -40% | 9% | 8 | 27%
C=CCn1cccc(C(=O)Nc2ccc(C)c(C)c2)c1=O | -4% | 27µM* | ? | 5% | 5 | 16%
CC(=O)Nc1cccc(NC(=O)CCc2ccccc2)c1 | ? | -14% | -9% | -31% | 1 | 5%
CC1=CC(C)(C)Nc2ccccc21 | 6%[0.501 µM] | -2% | ? | 50µM*! | 6 | 24%
O=C(CSCCSCC(=O)c1ccco1)c1ccco1 | 10µM* | · | · | ? | · | ·
O=C(Nc1ccccc1N1CCCCC1)c1ccc(-c2ccc(Cl)cc2)o1 | -8%[59 µM] | 27µM* | ? | -24% | 1 | 6%
Cc1cc(C)c(-n2[nH]nnc2=S)c(C)c1 | 14µM* | 30µM* | 32µM* | ? | -23 | -17%
N#Cc1ccc(/C=C/C(=O)c2cccnc2)cc1 | 25µM* | ? | -28% | · | 0 | 17%
C[C@@H]1C(=O)N(S(=O)(=O)c2ccccc2[N+](=O)[O-])[C@H]1c1ccc(-c2ccccc2)cc1 | · | · | -19% | · | · | -5%
O=C(NC(=S)Nc1cccc2cc(O)ccc12)c1ccco1 | 16µM* | -15% | -27% | ? | 7 | 0%
CC(C)c1nc(=S)n(-c2ccccc2)[nH]1 | 10µM* | -12% | 6.3µM* | 0% | 3 | 22%
Clc1ccc(-n2nnnc2-c2ccccc2)cc1 | 45µM* | -29% | 3% | 1% | · | -15%
O=C(CSc1nnc(-c2ccc(Br)o2)n1Cc1ccccc1)c1ccccc1F | 4.5µM* | -21% | ? | ? | -19 | 19%
CCCc1ccc(-c2c(C)sc(N)c2C#N)cc1 | 40µM* | -18% | -29% | ? | -2 | ?
CCN(CC)c1ccc(CNc2nc3ccccc3n2CCN2CCCCC2)cc1 | 25µM* | -3% | 40µM* | 14µM* | 0 | ?
C#CCOCCOCCOCCNc1nc(N2CCN(C(=O)C([C@@H](C)O)n3cc([C@@H](N)CCCCN)nn3)CC2)nc(N2CCN(C(=O)[C@H](CCCCN)n3cc([C@@H](N)CC(N)=O)nn3)CC2)n1 (some centres undefined) | · | -7% | 79µM* | · | -11 | 13%
O=c1c2ccccc2nc(N2CCN(c3cccc(Cl)c3)CC2)n1-c1ccccc1 | 0%[59 µM] | · | -15% | · | · | 37%
C=CCN1C(=O)C(CC(C)C)NC1=S (centres undefined) | 3%[12.7 µM] | · | · | · | · | ·
CC1CN(C(=O)c2ccc(Br)c(S(=O)(=O)N3CCOCC3)c2)CC(C)O1 (centres undefined) | 9%[12.7 µM] | 7% | 16% | -2% | -5 | 38%
Cc1cc2c(cc1Cl)C(c1ccc3c(c1)OCO3)CC(=O)O2 (centres undefined) | 18% | · | · | · | · | ·
COc1ccc(NC(=S)N2CCC3CC2c2c(Cl)cccc23)c(OC)c1 (centres undefined) | · | -5% | · | · | -8 | ·
CCCN(C(=O)CSc1n[nH]c(-c2ccc(OC)cc2)n1)c1c(N)n(Cc2ccccc2)c(=O)[nH]c1=O | 45µM* | 3% | -14% | 2% | 2 | 22%
CCCCNS(=O)(=O)c1ccc2nc(NC(=O)c3cccnc3)sc2c1 | 2%[59 µM] | · | -18% | 5% | · | 22%[57 µM]
CC(C)(C)NC(=O)C(c1ccc(O)cc1)N(Cc1ccco1)C(=O)Cn1nnc(-c2cccs2)n1 (centres undefined) | 20µM* | -1% | ? | -32% | · | 2%
SMILES | G9a block | PLK1 PBD block | JMJD2A Tudor | BAZ2B inh | PI5P4K alpha inh | HP1b chromo inh
CC1(C)C(=O)Nc2ccccc2N1C(=O)COC(=O)C1CCCCC1 | 7%[59 µM] | -2% | -6% | 4% | 12 | 28%
COc1cc(O)c(C=Nc2ccccc2NS(=O)(=O)c2ccc(C)cc2)c(OC)c1 | · | 20% | -23% | · | -1 | 16%
CCC(=O)OCCNc1cc(Sc2nccn2C)c2nonc2c1[N+](=O)[O-] | ? | 2.1µM* | -12% | 6% | -8 | -3%
COc1cc(CNCCSc2nnnn2C)ccc1OCc1ccc(C)cc1 | -1%[59 µM] | · | -7% | ? | · | 36%
COc1cccc(C(NC(C)=O)c2ccc3cccnc3c2O)c1 (centres undefined) | ? | ? | 56µM* | 18µM* | -2 | -1%
CCC(Sc1nc(C)cc(=O)[nH]1)C(=O)Nc1nc2c(s1)CCCC2 (centres undefined) | 45µM* | -12% | -18% | ? | · | 21%
O=C(CSc1ccc2c(c1)OCCO2)Nc1ccc(N2CCOCC2)cc1 | ? | ? | -4% | -22% | 10 | 13%
Cc1ccc2nc(N3CCC(C(=O)N4CCN(c5cccc(Cl)c5)CC4)CC3)[nH]c2c1 | -36%[59 µM] | · | 56µM* | 71µM* | · | 0%[57 µM]
Cc1ccc(S(=O)(=O)NCc2ccc3[nH]c(C)cc3c2)cc1 | 50µM* | -1% | -31% | · | 0 | 3%
CCOc1ccc(CCNC(=O)CCn2c(=O)c3cccn3c3cccnc32)cc1 | -4%[59 µM] | · | -10% | ? | · | 16%
C=CCNc1nc(C(=O)OCC(=O)c2ccc(OC)cc2OC)cs1 | 21% | -2% | -8% | 7% | 4 | 22%
CC(=O)Nc1cccc(NC(=O)CSc2nccn2C2CCCC2)c1 | -20%[59 µM] | · | -16% | -3% | · | 40%
CC(=O)N1CCC[C@@]2(CCN(Cc3ccccc3)C2)C1 | -2%[12.7 µM] | · | · | · | · | ·
CC(=O)Nc1cccc(C(=O)OC(C)C(=O)NC(=O)NC2CCCCC2)c1 (centres undefined) | 4% | -1% | 0% | 5% | -2 | 24%
COc1ccc2oc(=O)cc(CN3CCN(C(=O)c4ccccc4Br)CC3)c2c1 | ? | · | -8% | -16% | · | 28%
CC(=O)NC(c1ccc(Cl)cc1)c1c(O)ccc2ccc(O)cc12 (centres undefined) | 40µM* | -21% | -34% | -27% | -29 | 4%
COc1cc(-c2noc(C)c2C(=O)NCCc2c[nH]c3ccccc23)cc(OC)c1OC | 32µM* | -8% | ? | 50µM* | 1 | 14%
O=c1[nH]c2cc3c(cc2cc1CN(Cc1nnnn1CC1CCCO1)C1CCCC1)OCO3 (centres undefined) | 13µM* | -10% | -4% | -8% | -2 | 14%
CCOC(=O)C1CCN(C(=O)Nc2ccc3c(c2)nc(C)n3C)CC1 | ? | -7% | -10% | 6% | · | -1%
Cn1c(N)c(C(=O)COC(=O)[C@H](Cc2ccccc2)N2C(=O)c3ccccc3C2=O)c(=O)n(C)c1=O | 1% | -5% | -26% | -9% | 6 | 19%
CCN1CCC(N(Cc2ccc(F)cc2)C(=O)Nc2cc(Cl)ccc2C(=O)OC)CC1 | 2%[59 µM] | · | -16% | -26% | · | 13%
O=C(NCc1ccccc1Cl)c1cnc2n(c1=O)CCS2 | 56µM* | -11% | -11% | -14% | -3 | 38%
COc1ccc(-c2coc3c(C(=O)N4CCN(C)CC4)cccc23)c(C)c1 | · | 5% | · | · | -7 | ·
